“And” between values parts separate entries of the source, which are not always exact repeats. Identical values can stand only once. Records with an inconclusive call do not appear. Entries that show only a call come without a potency. The source made the active and inactive calls. Calls come from the whole dose curve; as a rule, active = well fitted curve in the direction sought with a large enough effect; inconclusive = small, poorly fitted or top-dose-only effect, or another doubt; inactive = no such curve, though single readings can be large; an effect the other way counts as inactive or inconclusive.
Key:
[1] = P-glycoprotein substrates identified in KB-8-5-11 adenocarcinoma cell line, qHTS therapeutic library screen (AID 1346987); note: nearly all actives have a fitted effect of over 65% in size
Procedure, shortened: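 KB-8-5-11, a colchicine-selected P-gp-overexpressing KB-3-1 subline, was grown without colchicine for the assay. Cells were seeded at 500 cells/well, dosed in concentration-response and incubated 72 h at 37 degree C, 5% CO2. Viability was read by CellTiter-Glo luminescence.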

[2] = NS1 protein of Zika virus - qHTS assay to identify small molecule inhibitors in human HEK 293 cells (AID 1347053); note: nearly all actives have a fitted effect of over 55% in size
Procedure, shortened: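 Inhibition of NS1 expression was scored in HEK 293 cells given compound 1 h ahead of MR766 virus (MOI = 0.5). Following 24 h at 37 C, two anti-NS1 antibodies generated a TR-FRET signal, scaled between uninfected and infected controls.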
Potency is the fitted concentration of half-maximal effect.

| Structure (SMILES) | Potency [1] | Potency [2] |
| --- | --- | --- |
| O=C(Nc1cccc(Cl)c1)Nc1ncc(CCNc2ncnc3ccsc23)s1 | 1.16 µM (active) | inactive |
| OC[C@H]1O[C@@H](OCCc2ccc(O)cc2)[C@H](O)[C@@H](O)[C@H]1O | inactive | inactive |
| COc1cc2c(cc1OC)[C@@H]1Cc3ccc(OC)c(OC)c3CN1CC2 | inactive | inactive |
| CC(=O)N1CCN(c2ccc(OCc3nn(C)c(C)c3-c3cccc4c(CCCOc5cc(C)c(Cl)c(C)c5)c(C(=O)O)n(Cc5cccnc5)c34)cc2)CC1 | inactive | inactive |
| CO[C@@H]1C(N(C)C(=O)c2ccccc2)C[C@H]2O[C@]1(C)n1c3ccccc3c3c4c(c5c6ccccc6n2c5c31)C(=O)NC4=O (some centres undefined) | 7.43 µM (active) | inactive |
| CC(C)(CO)[C@@H](O)C(=O)NCCC(=O)O | inactive | inactive |
| C[C@H](c1ccc(F)cc1CCCC(=O)O)N(c1cc(F)ccc1F)S(=O)(=O)c1ccc(Cl)cc1 | inactive | inactive |
| C[C@@H](O)[C@H]1C(=O)N2C(C(=O)OCOC(=O)C(C)(C)C)=C(SC3CN(C4=NCCS4)C3)[C@H](C)[C@H]12 | inactive | inactive |
| Cc1cc(CS(=O)(=O)c2ccccc2)cc(OCc2ccc(CN3CCC[C@H]3CO)cc2)c1 | 4.18 µM (active) | inactive |
| NS(=O)(=O)c1cc(Cl)c(Cl)c(S(N)(=O)=O)c1 | inactive | inactive |
| O=C(O)C1=CC(O)C(O)[C@H](O)C1 (some centres undefined) | inactive | inactive |
| Cc1cc2nc3c(=O)[nH]c(=O)nc-3n(CC(O)C(O)C(O)CO)c2cc1C (centres undefined) | inactive | inactive |
| CN(C)CCN(Cc1ccc(Cl)cc1)c1ccccn1 | inactive | inactive |
| O=C1Nc2ccc(I)cc2C1=Cc1cc(Br)c(O)c(Br)c1 | inactive | inactive |
| CC(C)CNc1ccnc(NCc2csc(-c3ccccc3)n2)n1 | 18.7 µM (active) and 10.3 µM (active) | 26.4 µM (active) |
| Cc1ccc(NC(=O)Nc2cc(C(F)(F)F)ccc2F)cc1Nc1ccc2c(c1)NC(=O)C2=Cc1ccc[nH]1 | 10.5 µM (active) | inactive |
| CC[C@H](CC#N)OC(=O)N[C@@H](C)c1cccc(NC(=O)Nc2ccc(-c3cnco3)c(OC)c2)c1 | 5.9 µM (active) and 5.8 µM (active) | 0.235 µM (active) |
| COc1cc([C@H]2Oc3cc([C@H]4Oc5cc(O)cc(O)c5C(=O)[C@H]4O)ccc3O[C@H]2CO)ccc1O | inactive | inactive |
| NCC1CCC(C(=O)O)CC1 (centres undefined) | inactive | inactive |
| COc1ccc(CCN(C)CCCOc2ccc(S(=O)(=O)c3[nH]c4ccccc4c3C(C)C)cc2)cc1OC | inactive | inactive |
| NC1(C(=O)N[C@@H](CCO)c2ccc(Cl)cc2)CCN(c2ncnc3[nH]ccc23)CC1 | inactive | inactive |

| Structure (SMILES) | Potency [1] | Potency [2] |
| --- | --- | --- |
| CCCC1OC2C[C@@H]3[C@H]4CCC5=CC(=O)C=C[C@]5(C)[C@H]4C(O)C[C@]3(C)[C@]2(C(=O)CO)O1 (some centres undefined) | inactive | inactive |
| CCc1cc(-c2n[nH]c(C)c2-c2ccc3c(c2)OCCO3)c(O)cc1O | 9.35 µM (active) | inactive |
| Cc1nc(C(=O)NCC(=O)O)c(O)c2ccc(Oc3ccccc3)cc12 | inactive | inactive |
| CC1CCN(c2cc(N3CCN(C)CC3)ccc2NC(=O)c2cc(C#N)c[nH]2)CC1 | inactive | inactive |
| COc1cc(CNC(=O)CCCCC=CC(C)C)ccc1O | inactive | inactive |
| CC(C)(F)C[C@H](N[C@@H](c1ccc(-c2ccc(S(C)(=O)=O)cc2)cc1)C(F)(F)F)C(=O)NC1(C#N)CC1 | inactive | inactive |
| NC[C@H]1O[C@H](O[C@@H]2[C@@H](O)[C@@H](O[C@H]3O[C@H](CO)[C@@H](O)[C@H](N)[C@@H]3O)[C@H](N)C[C@@H]2N)[C@H](O)[C@@H](O)[C@H]1O | inactive | inactive |
| CC(C)c1c(C(=O)Nc2ccccc2)c(-c2ccccc2)c(-c2ccc(F)cc2)n1CC[C@H](O)C[C@@H](O)CC(=O)O | inactive | inactive |
| CC1(C)CC(=O)c2c(C(F)(F)F)nn(-c3ccc(C(N)=O)c(NC4CCC(O)CC4)c3)c2C1 (centres undefined) | 0.418 µM (active) | 23.5 µM (active) |
| Cc1ccc(C(=O)N(CCCN)[C@@H](c2oc3cc(Cl)ccc3c(=O)c2Cc2ccccc2)C(C)C)cc1 | 0.0833 µM (active) | 10.5 µM (active) |
| CC(C)c1onc(-c2c(Cl)cccc2Cl)c1COc1ccc(C=Cc2cccc(C(=O)O)c2)c(Cl)c1 | inactive | inactive |
| COc1c(C)c2c(c(O)c1CC=C(C)CCC(=O)OCCN1CCOCC1)C(=O)OC2 | 7.43 µM (active) | 0.526 µM (active) |
| Fc1ccc(CNc2ncnc3ccc(F)cc23)cc1 |  | inactive |
| COc1ccc(-c2cc(=O)c3c(O)cc(O[C@@H]4O[C@H](CO[C@@H]5O[C@@H](C)[C@H](O)[C@@H](O)[C@@H]5O)[C@@H](O)[C@H](O)[C@@H]4O)cc3o2)cc1O | inactive | inactive |
| CC[C@H](C=C[C@@H](C)[C@H]1CC[C@H]2[C@@H]3CC=C4C[C@@H](O)CC[C@]4(C)[C@@H]3CC[C@]12C)C(C)C | inactive | inactive |
| O=C(Nc1ccc(OC(F)(F)F)cc1)c1sccc1NCc1ccnc2ccccc12 | inactive | inactive |
| Cc1ccc(C2=Nc3ccc(Cl)cc3OC2)cc1 | inactive | inactive |
| CCc1cccc(CC)c1NC(=O)N1Cc2[nH]nc(NC(=O)c3ccc(N4CCN(C)CC4)cc3)c2C1 | inactive | inactive |
| CC[C@H]1OC(=O)[C@H](C)[C@@H](O[C@H]2C[C@@](C)(OC)[C@@H](O)[C@H](C)O2)[C@H](C)[C@@H](O[C@@H]2O[C@H](C)C[C@H](N(C)C)[C@H]2O)[C@](C)(O)C[C@H](C)C(=NOCOCCOC)[C@H](C)[C@@H](O)[C@]1(C)O | inactive | inactive |
| CN1[C@H]2CC[C@H]1CC(OC(=O)c1c[nH]c3ccccc13)C2 (some centres undefined) | inactive | inactive |
| CC(NCCc1ccc(O)cc1)C(O)c1ccc(O)cc1 (centres undefined) | inactive | inactive |

| Structure (SMILES) | Potency [1] | Potency [2] |
| --- | --- | --- |
| COc1cc(C=CC(=O)O)ccc1O | inactive | inactive |
| C[C@H]1COC2=C1C(=O)C(=O)c1c2ccc2c1CCCC2(C)C |  | inactive |
| COc1cc2nc(-c3cc(F)ccc3O)nc(N[C@@H]3CNC[C@@H]3C(C)(C)O)c2cc1OC |  | 9.35 µM (active) |
| C[C@]12CCC3=C4CCC(=O)C=C4CC[C@@H]3[C@H]1CC[C@@]2(O)CC#N |  | inactive |
| Cn1cc(-c2ccc3nnc(Sc4ccc5ncccc5c4)n3n2)cn1 | inactive | inactive |
| O=C(c1ccc(C(=O)N2CCC(N3CCCC3)CC2)c(Nc2ccccc2)c1)N1CCC(N2CCCC2)CC1 | inactive | inactive |
| OC1CCC(Nc2ncc3nc(Nc4c(F)cc(F)cc4F)n([C@@H]4CCOC4)c3n2)CC1 (some centres undefined) | inactive | inactive |
| CCNC(=O)CCCC=CC[C@@H]1[C@H](C=CC(O)CCc2ccccc2)[C@@H](O)C[C@@H]1O (some centres undefined) | inactive | inactive |
| Cc1ccc(NC(=O)c2cccc(N(C)C)c2)cc1NC(=O)c1ccc(O)cc1 | inactive | inactive |
| c1ccc(CNc2nc(N3CCOc4ccccc43)nc3c2CCCC3)cc1 | inactive | inactive |
| CC=C1C2C=C(C)CC1(N)c1ccc(=O)[nH]c1C2 (centres undefined) | inactive | inactive |
| Cc1nn(Cc2ccccc2Cl)c(C)c1CN(C)CC(O)COc1ccc(Cl)cc1 (centres undefined) |  | inactive |
| N#Cc1c(N(CC(=O)O)CC(=O)O)sc(C(=O)O)c1CC(=O)O | inactive | inactive |
| CNC(=O)c1c(-c2ccc(F)cc2)oc2cc(N(CCO)S(C)(=O)=O)c(C3CC3)cc12 | inactive | inactive |
| C[C@@H]1C[C@H]2[C@@H]3CCC4=CC(=O)C=C[C@]4(C)[C@@]3(F)[C@@H](O)C[C@]2(C)[C@@]1(O)C(=O)CO | inactive | inactive |
| CN(C)CCN(C)C(=O)c1ccc(NC(=O)Nc2ccc(-c3nc(N4CCOCC4)c4ccn(CC(F)(F)F)c4n3)cc2)cc1 | inactive | 3.32 µM (active) |
| C[C@H]1[C@H](O)O[C@@H]2O[C@@]3(C)CC[C@@H]4[C@H](C)CC[C@@H]1[C@@]24OO3 | 18.7 µM (active) | 26.4 µM (active) |
| NCc1c[nH]c(=S)n1[C@H]1CCc2c(F)cc(F)cc2C1 | inactive | inactive |
| CN1CCN2c3ncccc3Cc3ccccc3C2C1 (centres undefined) | inactive | inactive |
| COC(=O)N1CCN(Cc2cccc(NC(=O)Nc3ccc(C)nc3)c2F)CC1 | inactive | inactive |
